Experimental data taken from PubChem BioAssay (EPA / NIEHS).
Activity calls are given as the source filed them. How the source made its calls: active means hit-call score of the fitted dose curve at least 0.9, where 1 is the maximum; inactive means score below 0.9.

Assays:
[1] = read-out: Collagen III, COL3A1 (gene 1281); experiment: BSK_hDFCGF_CollagenIII: BioMAP Diversity Plus: hDFCGF Assay for Collagen III Biomarker Activity (AID 2283056); settings: primary human foreskin fibroblasts; actives raise or lower the signal
Procedure, shortened: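 ELISA readout of Collagen III in human dermal (foreskin) fibroblasts, taken 24 h post-treatment. Gain or loss relative to DMSO vehicle fitted in both directions.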

[2] = read-out: Epidermal growth factor receptor (EGFR), EGFR (gene 1956); experiment: BSK_hDFCGF_EGFR: BioMAP Diversity Plus: hDFCGF Assay for Epidermal growth factor receptor (EGFR) Biomarker Activity (AID 2283057); settings: primary human foreskin fibroblasts; actives raise or lower the signal
Procedure, shortened: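 Cell-based multiplexed assay in primary human foreskin fibroblasts. EGFR is read by ELISA 24 h after treatment and compared with DMSO controls.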

[3] = BSK_hDFCGF_Proliferation: Cell Proliferation Assessment in the BioMAP Diversity Plus: hDFCGF Assay (AID 2283059); settings: primary human foreskin fibroblasts;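 further: curves fitted for both rise and fall of signal versus DMSO baseline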
Procedure, shortened: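 This proliferation readout used SRB total-protein staining of human foreskin fibroblasts […], normalized to DMSO with bidirectional curve fitting.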

[4] = read-out: Macrophage colony-stimulating factor (MCSF), CSF1 (gene 1435); experiment: BSK_hDFCGF_MCSF: BioMAP Diversity Plus: hDFCGF Assay for Macrophage colony-stimulating factor (MCSF) Biomarker Activity (AID 2283060); settings: primary human foreskin fibroblasts; actives raise or lower the signal
Procedure, shortened: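 M-CSF levels read by ELISA at 24 h post-dosing in human skin fibroblasts. Parallel cultures stained with SRB assessed cytotoxicity at the same time point; response fitted in both directions against the DMSO baseline.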

[5] = BSK_hDFCGF_SRB: Viability Assessment in the BioMAP Diversity Plus: hDFCGF Assay (AID 2283061); settings: primary human foreskin fibroblasts;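 further: cells exposed to compound for 24 h before the read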
Procedure, shortened: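 Viability was read as total protein: after 10% TCA fixation, wells were stained with 0.1% sulforhodamine B and read at 560 nm. Primary human foreskin fibroblasts were dosed for 24 h, with bidirectional fitting versus DMSO.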

[6] = read-out: TIMP metallopeptidase inhibitor 1 (TIMP1), TIMP1 (gene 7076); experiment: BSK_hDFCGF_TIMP1: BioMAP Diversity Plus: hDFCGF Assay for TIMP metallopeptidase inhibitor 1 (TIMP1) Biomarker Activity (AID 2283062); settings: primary human foreskin fibroblasts; actives raise or lower the signal
Procedure, shortened: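 TIMP-1 measured by ELISA 24 h after chemical dosing of primary human skin fibroblasts, with gain or loss fitted relative to DMSO. Parallel SRB staining (560 nm) monitored overt cytotoxicity.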

[7] = read-out: Monokine induced gamma interferon (MIG), CXCL9 (gene 4283); experiment: BSK_hDFCGF_MIG: BioMAP Diversity Plus: hDFCGF Assay for Monokine induced gamma interferon (MIG) Biomarker Activity (AID 2283063); settings: primary human foreskin fibroblasts; actives raise or lower the signal
Procedure, shortened: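 Human primary foreskin fibroblasts in the hDFCGF system, exposed to test chemical for 24 h; MIG measured by ELISA. Bidirectional curve fitting against DMSO negative control as activity baseline.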

[8] = read-out: Matrix Metallopeptidase 1 (MMP1), MMP1 (gene 4312); experiment: BSK_hDFCGF_MMP1: BioMAP Diversity Plus: hDFCGF Assay for Matrix Metallopeptidase 1 (MMP1) Biomarker Activity (AID 2283064); settings: primary human foreskin fibroblasts; actives raise or lower the signal
Procedure, shortened: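 ELISA read-out of MMP1 from human foreskin fibroblasts (primary skin cells), 24 h post-dose. Gain or loss of signal was fitted bidirectionally versus DMSO negative control; cytotoxicity was checked by SRB in parallel cultures.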

[9] = read-out: Vascular cell adhesion molecule 1 (VCAM1), VCAM1 (gene 7412); experiment: BSK_hDFCGF_VCAM1: BioMAP Diversity Plus: hDFCGF Assay for Vascular cell adhesion molecule 1 (VCAM1) Biomarker Activity (AID 2283065); settings: primary human foreskin fibroblasts; actives raise or lower the signal;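 on AC50: VCAM-1 protein level quantified by ELISA after 24 h chemical exposure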
Procedure, shortened: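 ELISA readout of VCAM-1 on human dermal fibroblast primary cultures, 24 h after chemical exposure. Gain or loss of signal fitted in both directions against DMSO baseline.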

[10] = read-out: Plasminogen activator inhibitor-1 (PAI1), SERPINE1 (gene 5054); experiment: BSK_hDFCGF_PAI1: BioMAP Diversity Plus: hDFCGF Assay for Plasminogen activator inhibitor-1 (PAI1) Biomarker Activity (AID 2283066); settings: primary human foreskin fibroblasts; actives raise or lower the signal
Procedure, shortened: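 Human skin fibroblast cultures receive chemical for 24 h before PAI-1 is measured by ELISA; signal changes are fitted bidirectionally against DMSO-treated wells.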

[11] = read-out: Intercellular Adhesion Molecule 1 (ICAM1), ICAM1 (gene 3383); experiment: BSK_KF3CT_ICAM1: BioMAP Diversity Plus: KF3CT Assay for Intercellular Adhesion Molecule 1 (ICAM1) Biomarker Activity (AID 2283067); settings: primary human keratinocytes with fibroblasts; actives raise or lower the signal
Procedure, shortened: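 Cell-surface ICAM-1 was measured by ELISA 24 h after dosing primary human skin keratinocytes co-cultured with fibroblasts. Parallel SRB staining tracked overt cytotoxicity. Gain or loss of signal was fitted relative to DMSO.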

[12] = read-out: Interferon-gamma inducible Protein 10 (IP10), CXCL10 (gene 3627); experiment: BSK_KF3CT_IP10: BioMAP Diversity Plus: KF3CT Assay for Interferon-gamma inducible Protein 10 (IP10) Biomarker Activity (AID 2283068); settings: primary human keratinocytes with fibroblasts; actives raise or lower the signal
Procedure, shortened: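 Signal is secreted/surface IP-10 by ELISA in a human primary skin co-culture of keratinocytes and foreskin fibroblasts, taken 24 h post-dosing; DMSO served as negative control.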

[13] = BSK_KF3CT_SRB: Viability Assessment in the BioMAP Diversity Plus: KF3CT Assay (AID 2283069); settings: primary human keratinocytes with fibroblasts;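 further: total protein by sulforhodamine B staining as a cytotoxicity measure; read 24 h after compound addition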
Procedure, shortened: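 SRB read-out at 560 nm (0.1% stain, TCA-fixed cells) gauges overt cytotoxicity in a human skin keratinocyte–fibroblast co-culture 24 h post-dosing. Signal change was fitted bidirectionally relative to DMSO control.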

[14] = read-out: Interleukin-1 alpha (IL1a), IL1A (gene 3552); experiment: BSK_KF3CT_IL1a: BioMAP Diversity Plus: KF3CT Assay for Interleukin-1 alpha (IL1a) Biomarker Activity (AID 2283070); settings: primary human keratinocytes with fibroblasts; actives raise or lower the signal
Procedure, shortened: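 Primary skin co-culture (keratinocytes, foreskin fibroblasts), 24 h exposure; ELISA for IL-1a; bidirectional curve fit vs DMSO.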

[15] = read-out: TIMP metallopeptidase inhibitor 2 (TIMP2), TIMP2 (gene 7077); experiment: BSK_KF3CT_TIMP2: BioMAP Diversity Plus: KF3CT Assay for TIMP metallopeptidase inhibitor 2 (TIMP2) Biomarker Activity (AID 2283071); settings: primary human keratinocytes with fibroblasts; actives raise or lower the signal
Procedure, shortened: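 Measurements come from ELISA detection of TIMP-2 at 24 hours in a dosed human keratinocyte and foreskin fibroblast co-culture. DMSO serves as negative control and baseline.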

[16] = read-out: Transforming growth factor beta 1 (TGFb1), TGFB1 (gene 7040); experiment: BSK_KF3CT_TGFb1: BioMAP Diversity Plus: KF3CT Assay for Transforming growth factor beta 1 (TGFb1) Biomarker Activity (AID 2283072); settings: primary human keratinocytes with fibroblasts; actives raise or lower the signal
Procedure, shortened: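 TGF-b1 ELISA on a 24 h dosed co-culture of human keratinocytes and foreskin fibroblasts; cytotoxicity tracked in parallel cultures by SRB staining.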

[17] = read-out: Matrix Metallopeptidase 9 (MMP9), MMP9 (gene 4318); experiment: BSK_KF3CT_MMP9: BioMAP Diversity Plus: KF3CT Assay for Matrix Metallopeptidase 9 (MMP9) Biomarker Activity (AID 2283074); settings: primary human keratinocytes with fibroblasts; actives raise or lower the signal;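 on AC50: MMP9 protein level quantified by ELISA in the co-culture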
Procedure, shortened: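 ELISA read-out of MMP-9 at 24 h post-dosing in a co-culture of human skin keratinocytes and foreskin fibroblasts. Gain or loss of signal was fitted in both directions against DMSO.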

CD40, CD40 (gene 958) = experiment: BSK_LPS_CD40: BioMAP Diversity Plus: LPS Assay for CD40 Biomarker Activity (AID 2283076); settings: primary human HUVEC with PBMC; actives raise or lower the signal
Procedure, shortened: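 In the LPS system of human endothelial cells with peripheral blood mononuclear cells, CD40 levels were read by ELISA 24 h post-treatment. Signal changes in either direction were fitted against the DMSO baseline, with parallel SRB protein staining.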

[18] = read-out: E-selectin (Homo sapiens) (UniProt P16581); experiment: BSK_LPS_Eselectin: BioMAP Diversity Plus: LPS Assay for Eselectin Biomarker Activity (AID 2283077); settings: primary human HUVEC with PBMC; actives raise or lower the signal
Procedure, shortened: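 E-selectin ELISA on LPS-stimulated endothelial cell/PBMC co-cultures, read 24 h post-treatment; gains and losses fitted against DMSO. Parallel SRB staining (0.1% SRB after 10% TCA fixation, 560 nm) flags overt cytotoxicity.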

[19] = read-out: Interleukin-8 (IL8), CXCL8 (gene 3576); experiment: BSK_LPS_IL8: BioMAP Diversity Plus: LPS Assay for Interleukin-8 (IL8) Biomarker Activity (AID 2283078); settings: primary human HUVEC with PBMC; actives raise or lower the signal
Procedure, shortened: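 ELISA read-out of IL-8 after 24 h chemical treatment of LPS-activated endothelial/PBMC human primary co-cultures. Changes either up or down relative to DMSO; overt cytotoxicity checked by sulforhodamine B staining in parallel wells.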

Measured: AC50

E-selectin (Homo sapiens), sequence (P16581 whole entry, looked up): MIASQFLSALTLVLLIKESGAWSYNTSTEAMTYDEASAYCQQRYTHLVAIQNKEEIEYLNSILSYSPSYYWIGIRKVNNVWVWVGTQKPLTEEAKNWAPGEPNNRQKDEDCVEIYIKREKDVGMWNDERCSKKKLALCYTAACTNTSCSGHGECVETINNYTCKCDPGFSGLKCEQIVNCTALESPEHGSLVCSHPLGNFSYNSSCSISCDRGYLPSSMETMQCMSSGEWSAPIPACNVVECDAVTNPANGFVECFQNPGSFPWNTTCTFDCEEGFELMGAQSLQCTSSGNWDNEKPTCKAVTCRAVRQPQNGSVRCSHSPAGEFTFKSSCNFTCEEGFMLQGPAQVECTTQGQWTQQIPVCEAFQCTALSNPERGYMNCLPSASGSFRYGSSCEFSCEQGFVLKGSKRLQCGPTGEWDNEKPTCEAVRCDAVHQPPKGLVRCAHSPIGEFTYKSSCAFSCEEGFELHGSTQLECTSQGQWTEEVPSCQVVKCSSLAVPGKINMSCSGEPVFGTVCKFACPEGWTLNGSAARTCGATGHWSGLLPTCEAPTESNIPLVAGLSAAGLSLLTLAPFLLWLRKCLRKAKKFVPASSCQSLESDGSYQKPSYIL

C=CC(=O)OCC(Br)CBr (stereo not given)
active: [1] 5.82 µM | [3] 5.47 µM | [4] 5.95 µM | [5] 9.67 µM | [6] 11.9 µM | [7] 6.57 µM | [8] 11.8 µM | [9] 1.65 µM | [10] 8.55 µM | [11] 25.2 µM | [12] 30 µM | [13] 33.8 µM | [14] 32.2 µM | [15] 32 µM | [16] 5.81 µM | [17] 28.1 µM | CD40, CD40 (gene 958) 15.6 µM | [18] 20 µM | [19] 12.5 µM
inactive: [2]

CCCCCCCCc1ccc(Nc2ccc(CCCCCCCC)cc2)cc1
inactive: [1] | [2] | [3] | [4] | [5] | [6] | [7] | [8] | [9] | [10] | [11] | [12] | [13] | [14] | [15] | [16] | [17] | CD40, CD40 (gene 958) | [18] | [19]
